# Records with an inconclusive call do not appear. Entries that show only a call come without a potency. Unmarked numbers belong to inactive results. Active and inactive are the calls of the source. Unless noted, the call rests on the fitted dose curve; in most records, active means well fitted curve in the direction sought with a large enough effect in the repeat runs; inconclusive means weak or mixed curves; inactive means no such curve, though single readings can be large; an effect the other way counts as inactive or inconclusive.
# Assays:
# [1] = target: Aryl hydrocarbon receptor (Homo sapiens) (UniProt P35869); experiment: qHTS assay to identify small molecule that activate the aryl hydrocarbon receptor (AhR) signaling pathway (AID 743085); further: nearly all actives have a fitted effect of over 15% in size; further: potency means the concentration at half of the fitted maximal effect;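 on activation: HG2L7.5c1 human HepG2 liver cells with stably integrated DRE-driven firefly reporter; series mostly up to about 70 µM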
# Procedure, shortened: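 Stably transfected human liver carcinoma cells (HG2L7.5c1; 20 DRE-firefly luciferase) were incubated 5 h, dosed, and kept 24 h at 37C. Agonism was scored from increased luciferase luminescence.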
# [2] = qHTS assay to identify small molecule that activate the aryl hydrocarbon receptor (AhR) signaling pathway - cell viability counter screen (AID 743086); further: nearly all actives have a fitted effect of over 45% in size; further: potency means the concentration at half of the fitted maximal effect;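 on viability change, negative = cytotoxic: HepG2 liver cells carrying the AhR DRE luciferase reporter; series mostly up to about 70 µM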
# Procedure, shortened: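 HepG2-AhR-luc (HG2L7.5c1) cells, 4000/well, were preincubated 5 h at 37C, exposed to compound in qHTS format for 24 hr at 37C, then given CellTiter-Fluor for 30 min; viability was read as fluorescence in the reporter wells.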
# [3] = target: Peroxisome proliferator-activated receptor gamma (Homo sapiens) (UniProt P37231); experiment: qHTS assay to identify small molecule agonists of the peroxisome proliferator-activated receptor gamma (PPARg) signaling pathway (AID 743094; active means well fitted activation curve with a large enough effect in the signal ratio in the repeat runs, not every such curve was filed as active; the % refers to the signal ratio)
# Procedure, shortened: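 Stably transfected HEK293H cells (GeneBLAzer PPARg UAS-bla) were incubated with test substances for 17 h at 37C after a 5 h pre-incubation; beta-lactamase activity was then detected by FRET substrate fluorescence.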
# [4] = target: Peroxisome proliferator-activated receptor gamma (Homo sapiens) (UniProt P37231); experiment: qHTS assay to identify small molecule antagonists of the peroxisome proliferator-activated receptor gamma (PPARg) signaling pathway (AID 743191; calls by dose curve; further: nearly all actives have a fitted effect of over 30% in size; further: potency means the concentration at half of the fitted maximal effect; on ratio activity, negative = inhibition: series mostly up to about 63 µM)
# Procedure, shortened: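 GeneBLAzer PPARg UAS-bla HEK293H cells carrying a UAS-driven beta-lactamase reporter were plated at 3000 cells/well, preincubated 5 h at 37C, then given compound for 17 h at 37C; LiveBLAzer B/G FRET substrate was read after 1 h at room temperature.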
# [5] = qHTS assay to identify small molecule antagonists of the peroxisome proliferator-activated receptor gamma (PPARg) signaling pathway - cell viability counter screen (AID 743194); further: nearly all actives have a fitted effect of over 55% in size
# Procedure, shortened: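 PPARg-UAS-bla HEK293H cells were plated, rested 5 h at 37 C, then treated with compounds plus rosiglitazone (50 nM final) for 17 h at 37 C; viability was then read by CellTiter-Glo luminescence after 30 min at room temperature.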
# [6] = qHTS assay for small molecule agonists of the antioxidant response element (ARE) signaling pathway (AID 743202; active means well fitted activation curve with a large enough effect in the signal ratio in the repeat runs, not every such curve was filed as active; the % refers to the signal ratio; further: potency means the concentration at half of the fitted maximal effect)
# Procedure, shortened: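 Compounds delivered in DMSO to ARE-bla HepG2 cells (2,000 cells/well, pre-incubated 5 h) and left 16 h at 37 C. LiveBLAzer B/G FRET substrate then added for 2 h at RT before fluorescence reading.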
# [7] = qHTS assay for small molecule agonists of the antioxidant response element (ARE) signaling pathway - cell viability counter screen (AID 743203; calls by dose curve; further: nearly all actives have a fitted effect of over 55% in size)
# Procedure, shortened: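 Cells (ARE-bla HepG2, 2,000/well) receive DMSO-dissolved compounds after a 5 hrs rest. Plates incubate 16 hrs at 37C/5% CO2. CellTiter-Glo luminescence is then recorded after 30 min at room temperature.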
# [8] = qHTS assay for small molecule activators of the heat shock response signaling pathway - cell viability counter screen (AID 743209); further: nearly all actives have a fitted effect of over 50% in size
# Procedure, shortened: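 Quantitative HTS format, Tox21 10K library. HeLa cells carrying an HSE-driven beta-lactamase reporter were treated 5 h at 37 C, then assessed for viability by CellTiter-Glo luminescence.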
# [9] = qHTS assay for small molecule activators of the heat shock response signaling pathway (AID 743210; active means well fitted activation curve with a large enough effect in the signal ratio in the repeat runs, with a control signal flat, not every such curve was filed as active; the % refers to the signal ratio;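 further: HeLa cells with beta-lactamase reporter driven by heat shock elements; series mostly up to about 63 µM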)
# Procedure, shortened: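 Reporter gene assay: HeLa cells stably bearing an HSE-bla construct, compound treatment 5 h at 37 C, LiveBLAzer substrate 2.5 h at RT, fluorescence intensity.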
# [10] = qHTS assay to identify aromatase inhibitors - cell viability counter screen (AID 743084);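 further: cells stimulated with testosterone during compound exposure; nearly all actives have a fitted effect of over 55% in size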
# Sequence of Peroxisome proliferator-activated receptor gamma (Homo sapiens) (P37231 whole entry, looked up): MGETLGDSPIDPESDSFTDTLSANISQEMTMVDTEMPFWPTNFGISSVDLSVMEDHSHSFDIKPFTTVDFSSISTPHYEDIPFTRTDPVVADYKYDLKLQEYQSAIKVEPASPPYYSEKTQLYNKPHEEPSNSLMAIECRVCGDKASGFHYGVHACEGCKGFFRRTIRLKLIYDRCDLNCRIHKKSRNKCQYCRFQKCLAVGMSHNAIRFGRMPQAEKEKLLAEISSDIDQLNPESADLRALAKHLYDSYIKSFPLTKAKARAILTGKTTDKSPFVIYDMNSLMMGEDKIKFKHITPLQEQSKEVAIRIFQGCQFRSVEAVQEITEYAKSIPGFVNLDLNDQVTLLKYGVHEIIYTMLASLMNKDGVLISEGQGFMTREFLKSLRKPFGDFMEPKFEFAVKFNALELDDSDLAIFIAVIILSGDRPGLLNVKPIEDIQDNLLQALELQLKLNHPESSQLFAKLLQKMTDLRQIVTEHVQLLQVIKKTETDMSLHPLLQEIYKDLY
# Sequence of Aryl hydrocarbon receptor (Homo sapiens) (P35869 whole entry, looked up): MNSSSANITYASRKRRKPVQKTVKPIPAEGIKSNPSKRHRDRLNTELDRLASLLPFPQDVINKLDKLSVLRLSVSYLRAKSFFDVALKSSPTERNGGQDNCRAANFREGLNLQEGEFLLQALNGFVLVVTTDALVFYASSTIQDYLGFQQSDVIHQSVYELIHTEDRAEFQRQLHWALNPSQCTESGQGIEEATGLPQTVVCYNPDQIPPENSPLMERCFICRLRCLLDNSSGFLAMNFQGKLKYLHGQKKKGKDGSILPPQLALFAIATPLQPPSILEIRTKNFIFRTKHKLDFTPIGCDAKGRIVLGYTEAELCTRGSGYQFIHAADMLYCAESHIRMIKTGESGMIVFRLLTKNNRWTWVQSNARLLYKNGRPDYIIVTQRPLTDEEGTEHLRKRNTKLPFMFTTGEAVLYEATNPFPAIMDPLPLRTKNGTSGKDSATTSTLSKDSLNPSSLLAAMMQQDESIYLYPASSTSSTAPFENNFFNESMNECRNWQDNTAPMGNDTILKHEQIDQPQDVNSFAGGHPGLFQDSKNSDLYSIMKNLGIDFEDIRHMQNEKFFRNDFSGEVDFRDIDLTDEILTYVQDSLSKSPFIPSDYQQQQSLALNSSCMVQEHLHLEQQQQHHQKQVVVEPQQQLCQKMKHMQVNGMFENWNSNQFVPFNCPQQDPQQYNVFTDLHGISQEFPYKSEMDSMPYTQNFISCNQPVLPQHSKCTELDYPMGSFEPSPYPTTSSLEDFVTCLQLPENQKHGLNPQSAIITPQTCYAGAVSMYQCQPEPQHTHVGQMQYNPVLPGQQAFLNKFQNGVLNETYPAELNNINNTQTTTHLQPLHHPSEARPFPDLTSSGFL
smiles,measurement,setting,value
CC(C)CCCCOC(=O)c1ccccc1C(=O)OCCCCC(C)C,Potency,[1],inactive
same,Potency,[2],inactive
same,outcome,[3],inactive
same,Potency,[4],inactive
same,outcome,[5],inactive
same,Potency,[6],inactive
same,outcome,[7],inactive
same,outcome,[8],inactive
same,outcome,[9],inactive
O=C(NCC(O)CO)c1c(I)c(C(=O)NCC(O)CO)c(I)c(N(CCO)C(=O)CO)c1I (stereo not given),Potency,[2],inactive
same,outcome,[5],inactive
same,outcome,[7],inactive
same,outcome,[8],inactive
same,outcome,[9],inactive
CC(C)(C)c1nnc(NS(=O)(=O)c2ccc(N)cc2)s1,outcome,[5],inactive
same,Potency,[6],inactive
same,outcome,[7],inactive
same,outcome,[8],inactive
same,outcome,[9],inactive
CC(C)C[C@H](NC(=O)CNC(=O)[C@H](Cc1ccc(O)cc1)NC(=O)[C@H](CO)NC(=O)[C@H](Cc1c[nH]c2ccccc12)NC(=O)[C@H](Cc1cnc[nH]1)NC(=O)[C@@H]1CCC(=O)N1)C(=O)N[C@@H](CCCN=C(N)N)C(=O)N1CCC[C@H]1C(=O)NCC(N)=O (stereo in doubt),Potency,[2],inactive
same,Potency,[6],inactive
same,outcome,[7],inactive
same,outcome,[8],inactive
CC(C)=CCOC(=O)c1ccccc1,Potency,[2],inactive
same,outcome,[5],inactive
same,outcome,[7],inactive
same,outcome,[8],inactive
same,outcome,[9],inactive
COc1cc(N)ccc1C,Potency,[2],inactive
same,outcome,[7],inactive
same,outcome,[8],inactive
same,outcome,[9],inactive
C=CC(OCC)OCC,Potency,[1],60.4 µM (active)
same,Potency,[2],inactive
same,outcome,[3],inactive
same,outcome,[5],inactive
same,Potency,[6],34 µM (active)
same,outcome,[7],inactive
same,outcome,[8],inactive
Cc1ccc2ccc(Cl)cc2n1,Potency,[4],inactive
same,outcome,[5],inactive
same,Potency,[6],inactive
same,outcome,[7],inactive
same,outcome,[8],inactive
O=C(CCNNC(=O)c1ccncc1)NCc1ccccc1,Potency,[10],inactive
same,Potency,[2],inactive
same,outcome,[5],inactive
same,Potency,[6],inactive
same,outcome,[7],inactive
same,outcome,[8],inactive
same,outcome,[9],inactive
O=C(OCC(O)CO)c1ccccc1Nc1ccnc2c(C(F)(F)F)cccc12 (stereo not given),Potency,[4],16.8 µM (active)
same,outcome,[5],inactive
same,Potency,[6],26.6 µM (active)
same,outcome,[7],inactive
same,outcome,[8],inactive
CCOCCOC(=O)/C=C/c1ccc(OC)cc1,Potency,[4],inactive
same,outcome,[5],inactive
same,outcome,[7],inactive
same,outcome,[8],inactive
CCC(C)NC(N)=O (stereo not given),Potency,[2],inactive
same,outcome,[3],inactive
same,outcome,[5],inactive
same,Potency,[6],inactive
same,outcome,[7],inactive
same,outcome,[8],inactive
same,outcome,[9],inactive
O=P(O)(O)OP(=O)(O)O,Potency,[2],inactive
same,outcome,[5],inactive
same,Potency,[6],inactive
same,outcome,[7],inactive
same,outcome,[8],inactive
same,outcome,[9],inactive
CN1CCN(CC(=O)N2c3ccccc3C(=O)Nc3cccnc32)CC1,Potency,[1],inactive
same,Potency,[2],inactive
same,outcome,[3],inactive
same,"ratio activity, negative = inhibition",[4],0.895% [at 5.95 µM]
same,"activity change, negative = cytotoxicity",[5],4.99% [at 5.95 µM]
same,activation,[6],3.2% [at 8.36 µM]
same,"viability change, negative = cytotoxic",[7],1.72% [at 8.36 µM]
same,activation,[9],-0.267% [at 5.95 µM]
COc1cc2c(cc1OC)C(=O)CC2,Potency,[4],inactive
same,outcome,[5],inactive
same,Potency,[6],inactive
same,outcome,[7],inactive
same,outcome,[8],inactive
same,outcome,[9],inactive
O=C(O)c1cc(Cl)cc([N+](=O)[O-])c1Cl,Potency,[1],inactive
same,Potency,[2],inactive
same,outcome,[3],inactive
same,Potency,[4],inactive
same,outcome,[5],inactive
same,outcome,[7],inactive
same,outcome,[8],inactive
same,outcome,[9],inactive
CN(CCOc1ccc(NS(C)(=O)=O)cc1)CCc1ccc(NS(C)(=O)=O)cc1,Potency,[1],inactive
same,Potency,[2],inactive
same,outcome,[3],inactive
same,outcome,[5],inactive
same,Potency,[6],inactive
same,outcome,[7],inactive
same,outcome,[8],inactive
Cc1cccc(OCC(O)CNC(C)(C)C)c1C (stereo not given),Potency,[4],inactive
same,outcome,[5],inactive
same,outcome,[7],inactive
same,outcome,[8],inactive
same,outcome,[9],inactive
COc1ccc2nc(SCc3ncc(C)c(OC)c3C)[nH]c2c1,Potency,[4],inactive
same,outcome,[5],inactive
same,Potency,[6],inactive
same,outcome,[7],inactive
same,outcome,[8],inactive
O=C1CC(c2ccc(Cl)cc2)CC(=O)N1,Potency,[4],inactive
same,outcome,[5],inactive
same,Potency,[6],inactive
same,outcome,[7],inactive
same,outcome,[8],inactive
same,outcome,[9],inactive
O=C(CCN1CCN(CCO)CC1)N1c2ccccc2Sc2ccc(C(F)(F)F)cc21,Potency,[1],inactive
same,Potency,[2],21.1 µM (active)
same,outcome,[3],inactive
same,Potency,[4],inactive
same,outcome,[5],inactive
same,outcome,[7],inactive
same,outcome,[8],inactive
COC(=O)C1CC(=O)C(C(=O)OC)CC1=O (stereo not given),activation,[1],0.473% [at 8.47 µM]
same,"viability change, negative = cytotoxic",[2],14.4% [at 8.47 µM]
same,activation,[3],-2.09% [at 7.08 µM]
same,"ratio activity, negative = inhibition",[4],0.96% [at 5.95 µM]
same,"activity change, negative = cytotoxicity",[5],17.9% [at 5.95 µM]
same,activation,[6],-4.53% [at 8.36 µM]
same,"viability change, negative = cytotoxic",[7],-0.839% [at 8.36 µM]
same,"activity change, negative = cytotoxicity",[8],12.2% [at 5.95 µM]
Oc1ccccc1-c1nnco1,outcome,[5],inactive
same,Potency,[6],inactive
same,outcome,[8],inactive
same,outcome,[9],inactive
NS(=O)(=O)c1cc2c(cc1Cl)CN(C1CCCCC1)C2=O,Potency,[4],inactive
same,outcome,[5],inactive
same,Potency,[6],inactive
same,outcome,[7],inactive
same,outcome,[8],inactive
same,outcome,[9],inactive
COc1ccc2c(c1OC)C(=O)O[C@@H]2[C@H]1c2c(cc3c(c2OC)OCO3)CCN1C,Potency,[2],29.8 µM (active)
same,outcome,[5],inactive
same,Potency,[6],inactive
same,outcome,[7],inactive
same,outcome,[8],inactive
same,outcome,[9],inactive
COCCc1ccc(OCC2CO2)cc1 (stereo not given),outcome,[5],inactive
same,outcome,[7],inactive
same,outcome,[8],inactive
Cc1ccccc1N=O,Potency,[2],inactive
same,outcome,[5],inactive
same,outcome,[7],inactive
same,outcome,[8],inactive
same,outcome,[9],inactive
CCCOC(=O)C(C)O (stereo not given),Potency,[1],inactive
same,Potency,[2],inactive
same,outcome,[3],inactive
same,Potency,[4],inactive
same,outcome,[5],inactive
same,Potency,[6],inactive
same,outcome,[7],inactive
Brc1ccc(-c2ccccc2)cc1,Potency,[1],inactive
same,Potency,[2],inactive
same,outcome,[5],inactive
same,Potency,[6],inactive
same,outcome,[7],inactive
same,outcome,[8],inactive
same,outcome,[9],inactive
O=C(c1ccc(O)cc1)c1ccc(O)c(O)c1O,Potency,[1],61.4 µM (active)
same,outcome,[3],inactive
same,outcome,[5],inactive
same,Potency,[6],inactive
same,outcome,[7],inactive
same,outcome,[9],inactive
CCn1ccc(NS(=O)(=O)c2ccc(N)cc2)nc1=O,outcome,[5],inactive
same,outcome,[7],inactive
same,outcome,[9],inactive

# Reference: PubChem BioAssay (Tox21)
